Measurements as given in PubChem BioAssay (NCATS).
Results filed as inconclusive are left out. Calls of active or inactive are those of the source. Calls come from the whole dose curve; as a rule, active = well fitted curve in the direction sought with a large enough effect; inconclusive = small, poorly fitted or top-dose-only effect, or another doubt; inactive = no such curve, though single readings can be large; an effect the other way counts as inactive or inconclusive.

Columns and labels:
[1] = molecular target: ATP-dependent 6-phosphofructokinase (Trypanosoma brucei brucei) (UniProt O15648); experiment: qHTS Assay to Find Inhibitors of T. brucei phosphofructokinase: hit validation (AID 492961);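 note: luminescence reports ADP formed as PFK phosphorylates fructose-6-phosphate with ATP; % is set by controls: 0 for no effect and ±100 for the full control effect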; conditions: T. brucei PFK, ADP-Glo luminescence; series mostly up to 51.4 µM
Procedure, shortened: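 Percent activity derived from corrected luminescence, normalized between 0x and 1x enzyme controls, then fitted to concentration-response curves. Conditions: 1.25 nM PFK, 0.1 mM ATP, 0.5 mM F6P, 45 min RT.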

[2] = qHTS profiling for inhibitors of Plasmodium falciparum proliferation (AID 504749);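 note: 0% = DMSO vehicle and full inhibition = artemisinin control; nearly all actives have a fitted effect of over 60% in size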; conditions: P. falciparum in erythrocytes, SYBR Green DNA, 72 h, at 28.7 µM (top of the series)
Procedure, shortened: (§1)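 Parasite proliferation within erythrocytes, 72 h exposure. Endpoint: SYBR Green I fluorescence after overnight lysis at room temperature. Controls: 0.29 uM artemisinin, DMSO.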

[3] = system: AA1029; experiment: as above; conditions: P. falciparum in erythrocytes, SYBR Green DNA, 72 h; series mostly up to 28.7 µM
Procedure, shortened: as §1

[4] = system: AS120; experiment: as above; conditions: P. falciparum in erythrocytes, SYBR Green DNA, 72 h; series mostly up to 28.7 µM
Procedure, shortened: as §1

[5] = system: ATS189; experiment: as above; conditions: P. falciparum in erythrocytes, SYBR Green DNA, 72 h; series mostly up to 28.7 µM
Procedure, shortened: as §1

[6] = system: CP185; experiment: as above; conditions: P. falciparum in erythrocytes, SYBR Green DNA, 72 h; series mostly up to 28.7 µM
Procedure, shortened: as §1

[7] = system: CP211; experiment: as above; conditions: P. falciparum in erythrocytes, SYBR Green DNA, 72 h; series mostly up to 28.7 µM
Procedure, shortened: as §1

[8] = system: CP217; experiment: as above; conditions: P. falciparum in erythrocytes, SYBR Green DNA, 72 h; series mostly up to 28.7 µM
Procedure, shortened: as §1

[9] = system: CP238; experiment: as above; conditions: P. falciparum in erythrocytes, SYBR Green DNA, 72 h; series mostly up to 28.7 µM
Procedure, shortened: as §1

[10] = system: CP252; experiment: as above; conditions: P. falciparum in erythrocytes, SYBR Green DNA, 72 h; series mostly up to 28.7 µM
Procedure, shortened: as §1

[11] = system: CP262; experiment: as above; conditions: P. falciparum in erythrocytes, SYBR Green DNA, 72 h; series mostly up to 28.7 µM
Procedure, shortened: as §1

[12] = system: CP265; experiment: as above; conditions: P. falciparum in erythrocytes, SYBR Green DNA, 72 h; series mostly up to 28.7 µM
Procedure, shortened: as §1

[13] = system: CP269; experiment: as above; conditions: P. falciparum in erythrocytes, SYBR Green DNA, 72 h; series mostly up to 28.7 µM
Procedure, shortened: as §1

[14] = system: CP286; experiment: as above; conditions: P. falciparum in erythrocytes, SYBR Green DNA, 72 h; series mostly up to 28.7 µM
Procedure, shortened: as §1

[15] = system: CP329; experiment: as above; conditions: P. falciparum in erythrocytes, SYBR Green DNA, 72 h; series mostly up to 28.7 µM
Procedure, shortened: as §1

[16] = system: DFO2036; experiment: as above; conditions: P. falciparum in erythrocytes, SYBR Green DNA, 72 h; series mostly up to 28.7 µM
Procedure, shortened: as §1

[17] = system: ECU; experiment: as above; conditions: P. falciparum in erythrocytes, SYBR Green DNA, 72 h; series mostly up to 28.7 µM
Procedure, shortened: as §1

[18] = system: FAB9; experiment: as above; conditions: P. falciparum in erythrocytes, SYBR Green DNA, 72 h; series mostly up to 28.7 µM
Procedure, shortened: as §1

[19] = system: N140; experiment: as above; conditions: P. falciparum in erythrocytes, SYBR Green DNA, 72 h; series mostly up to 28.7 µM
Procedure, shortened: as §1

[20] = system: TAB109; experiment: as above; conditions: P. falciparum in erythrocytes, SYBR Green DNA, 72 h; series mostly up to 28.7 µM
Procedure, shortened: as §1

ATP-dependent 6-phosphofructokinase (Trypanosoma brucei brucei), sequence (O15648 whole entry, looked up): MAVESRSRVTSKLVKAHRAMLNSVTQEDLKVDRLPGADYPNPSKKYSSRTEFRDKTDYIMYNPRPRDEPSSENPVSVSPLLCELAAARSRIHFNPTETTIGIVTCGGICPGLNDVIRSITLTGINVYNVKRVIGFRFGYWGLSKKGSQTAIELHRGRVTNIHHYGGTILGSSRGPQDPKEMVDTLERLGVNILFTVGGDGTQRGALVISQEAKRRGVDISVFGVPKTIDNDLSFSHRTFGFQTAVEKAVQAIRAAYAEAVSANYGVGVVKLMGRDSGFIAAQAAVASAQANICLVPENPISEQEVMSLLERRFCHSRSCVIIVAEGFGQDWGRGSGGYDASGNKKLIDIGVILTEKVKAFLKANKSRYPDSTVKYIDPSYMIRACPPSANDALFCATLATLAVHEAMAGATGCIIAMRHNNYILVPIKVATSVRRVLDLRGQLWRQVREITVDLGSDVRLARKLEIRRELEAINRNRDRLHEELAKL

CC[C@@H](C)C(N)C(=O)O (stereo partly specified)
inactive: Potency [1] | activity, negative = inhibition ([2]; parasite line A) 6.94% | activity, negative = inhibition ([2]; parasite line B) 2.73% | Potency [3] | Potency [4] | Potency [5] | Potency [6] | Potency [7] | Potency [8] | Potency [9] | Potency [10] | Potency [11] | Potency [12] | Potency [13] | Potency [14] | Potency [15] | Potency [16] | Potency [17] | Potency [18] | Potency [19] | Potency [20]

CO/N=C(/C(=O)N[C@@H]1C(=O)N2C(C(=O)O)=C(CSc3nc(C)c(CC(=O)O)s3)CS[C@H]12)c1csc(N)n1
inactive: Potency [1] | activity, negative = inhibition ([2]; parasite line A) 5.91% | activity, negative = inhibition ([2]; parasite line B) 4.95% | Potency [3] | Potency [4] | Potency [5] | Potency [6] | Potency [7] | Potency [8] | Potency [9] | Potency [10] | Potency [11] | Potency [12] | Potency [13] | Potency [14] | Potency [15] | Potency [16] | Potency [17] | Potency [18] | Potency [19] | Potency [20]

C=C1[C@@H]2CC[C@H](C2)C1(C)C
inactive: Potency [1] | activity, negative = inhibition ([2]; parasite line A) 10.4% | activity, negative = inhibition ([2]; parasite line B) -2.91% | Potency [3] | Potency [4] | Potency [5] | Potency [6] | Potency [7] | Potency [8] | Potency [9] | Potency [10] | Potency [11] | Potency [12] | Potency [13] | Potency [14] | Potency [15] | Potency [16] | Potency [17] | Potency [18] | Potency [19] | Potency [20]

CCN(CC)C(=O)Nc1ccc(OC[C@H](O)CNC(C)(C)C)c(C(C)=O)c1
inactive: Potency [1] | activity, negative = inhibition ([2]; parasite line A) 5.16% | activity, negative = inhibition ([2]; parasite line B) -3.7% | Potency [3] | Potency [4] | Potency [5] | Potency [6] | Potency [7] | Potency [8] | Potency [9] | Potency [10] | Potency [11] | Potency [12] | Potency [13] | Potency [14] | Potency [15] | Potency [16] | Potency [17] | Potency [18] | Potency [19] | Potency [20]

CCCCC/C(C=O)=C/c1ccccc1
inactive: Potency [1] | activity, negative = inhibition ([2]; parasite line A) -0.781% | activity, negative = inhibition ([2]; parasite line B) -10.8% | Potency [3] | Potency [4] | Potency [5] | Potency [6] | Potency [7] | Potency [8] | Potency [9] | Potency [10] | Potency [11] | Potency [12] | Potency [13] | Potency [14] | Potency [15] | Potency [16] | Potency [17] | Potency [18] | Potency [19] | Potency [20]

O=c1[nH]c(=O)n(C2C[C@H](O)[C@@H](CO)O2)cc1C(F)(F)F (stereo partly specified)
inactive: Potency [1] | activity, negative = inhibition ([2]; parasite line A) -3.45% | activity, negative = inhibition ([2]; parasite line B) -4.14% | Potency [3] | Potency [4] | Potency [5] | Potency [6] | Potency [7] | Potency [8] | Potency [9] | Potency [10] | Potency [11] | Potency [12] | Potency [13] | Potency [14] | Potency [15] | Potency [16] | Potency [17] | Potency [18] | Potency [19] | Potency [20]

CCN1CCN(C(=O)NC(C(=O)NC2C(=O)N3C(C(=O)O)=C(CSc4nnnn4C)CSC23)c2ccc(O)cc2)C(=O)C1=O (stereo unspecified)
inactive: Potency [1] | activity, negative = inhibition ([2]; parasite line A) 1.12% | activity, negative = inhibition ([2]; parasite line B) -9.29% | Potency [3] | Potency [4] | Potency [5] | Potency [6] | Potency [7] | Potency [8] | Potency [9] | Potency [10] | Potency [11] | Potency [12] | Potency [13] | Potency [14] | Potency [15] | Potency [16] | Potency [17] | Potency [18] | Potency [19] | Potency [20]

Cc1ccc(Nc2ncccc2C(=O)O)cc1C
inactive: Potency [1] | activity, negative = inhibition ([2]; parasite line A) 6.4% | activity, negative = inhibition ([2]; parasite line B) 7.72% | Potency [3] | Potency [4] | Potency [5] | Potency [6] | Potency [7] | Potency [8] | Potency [9] | Potency [10] | Potency [11] | Potency [12] | Potency [13] | Potency [14] | Potency [15] | Potency [16] | Potency [17] | Potency [18] | Potency [19] | Potency [20]

O=C1NC(=O)C2C3C=CC(C3)C12 (stereo unspecified)
inactive: Potency [1] | activity, negative = inhibition ([2]; parasite line A) 8.3% | activity, negative = inhibition ([2]; parasite line B) 20.1% | Potency [3] | Potency [4] | Potency [5] | Potency [6] | Potency [7] | Potency [8] | Potency [9] | Potency [10] | Potency [11] | Potency [12] | Potency [13] | Potency [14] | Potency [15] | Potency [16] | Potency [17] | Potency [18] | Potency [19] | Potency [20]

C[C@]12CC[C@@H]3c4ccc(O)cc4CC[C@H]3[C@@H]1C[C@H](O)C2O (stereo partly specified)
inactive: Potency [1] | activity, negative = inhibition ([2]; parasite line A) 7.19% | activity, negative = inhibition ([2]; parasite line B) 12.7% | Potency [3] | Potency [4] | Potency [5] | Potency [6] | Potency [7] | Potency [8] | Potency [9] | Potency [10] | Potency [11] | Potency [12] | Potency [13] | Potency [14] | Potency [15] | Potency [16] | Potency [17] | Potency [18] | Potency [19] | Potency [20]

O=C1CC[C@H](C(=O)N[C@@H]2C[C@H]2c2ccccc2)N1
inactive: Potency [1] | activity, negative = inhibition ([2]; parasite line A) 10.5% | activity, negative = inhibition ([2]; parasite line B) 18.1% | Potency [3] | Potency [4] | Potency [5] | Potency [6] | Potency [7] | Potency [8] | Potency [9] | Potency [10] | Potency [11] | Potency [12] | Potency [13] | Potency [14] | Potency [15] | Potency [16] | Potency [17] | Potency [18] | Potency [19] | Potency [20]
